# Data from the supplement of paper PMC9135407.
# “And” between values parts separate entries of the source, which are not always exact repeats. Equal values may be shown once. In all, about 5,800 compounds went through this assay and about 620 (11%) showed activity. The entries come from a sample that favours actives as a whole. Values without a mark were called inactive.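 The calls were made as follows: active = score above a cut-off or among the top three wells of a plate; in these data no inactive exceeds 0.85.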
# Test system: primary human hepatic stellate cells (donor 1)
# Experiment: scaled lipid accumulation score (0 = DMSO-like, 1 = nortriptyline-like); higher = stronger HSC inactivation (lipid re-accumulation), active = hit call of the paper
# Conditions: 48 h
# Experimental: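 Primary lipid accumulation screen in primary human hepatic stellate cell myofibroblasts (donor 1, passage 8) in 384-well plates. 100 nL of library compound was pin-transferred into 30 µL medium in duplicate, and cells were treated for 48 h. The 'Scaled' score combines distance from plate baseline, toxicity and reproducibility penalties, and is normalised to nortriptyline (positive) and DMSO (negative) controls on each plate. A hit is defined as scaled >0.85 or among the top 3 wells per plate.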
# [1] = library stock concentration: 80 uM
# [2] = library stock concentration: 400 uM
# [3] = library stock concentration: 2 mM
# [4] = library stock concentration: 10 mM
# [5] = library stock concentration: 1 mM
# [6] = library stock concentration: 3.33 mM
smiles,measurement,setting,value
OC1CCC(Nc2ncc3nc(Nc4c(F)cc(F)cc4F)n([C@@H]4CCOC4)c3n2)CC1 (stereo partly specified),scaled lipid accumulation score,[1],≤ 0
same,scaled lipid accumulation score,[2],≤ 0
same,scaled lipid accumulation score,[3],≤ 0
same,scaled lipid accumulation score,[4],≤ 0
O=C1O/C(=C/Br)CC[C@@H]1c1cccc2ccccc12 [(R)-Bromoenol lactone],scaled lipid accumulation score,[5],0.064
CCOC(=O)C1(CCCCCCOc2ccc(Cl)cc2)CO1 (stereo unspecified),scaled lipid accumulation score,[4],≤ 0
O=C(O)CCC/C=C\C[C@@H]1[C@@H](/C=C/[C@@H](O)Cc2ccccc2)[C@H](O)C[C@@H]1O [16-phenyl tetranor Prostaglandin F2.alpha.],scaled lipid accumulation score,[5],≤ 0
COC(=O)/C=C/C(=O)N(O)CCCCNCc1ccc(COC(=O)Nc2cccc3ccccc23)cc1 [Methylstat],scaled lipid accumulation score,[1],≤ 0
same,scaled lipid accumulation score,[2],≤ 0
same,scaled lipid accumulation score,[3],≤ 0
same,scaled lipid accumulation score,[4],0.26
"CCCCC[C@H](O)/C=C/[C@H]1[C@H](O)CC(=O)[C@@H]1CCCCCCCCC(=O)O [1a,1b-dihomo Prostaglandin E1]",scaled lipid accumulation score,[5],≤ 0
CC1=C(/C=C/C(C)=C/C=C/C(C)=C/C=C/C=C(C)/C=C/C=C(C)/C=C/C2=C(C)C(=O)CCC2(C)C)C(C)(C)CCC1=O [Canthaxanthin],scaled lipid accumulation score,library stock concentration: 3.5 mM,1.25 (active)
CC1=C(/C=C/C(C)=C/C=C/C(C)=C/C=C/C=C(C)/C=C/C=C(C)/C=C/C2=C(C)C(=O)[C@@H](O)CC2(C)C)C(C)(C)C[C@H](O)C1=O [Astaxanthin],scaled lipid accumulation score,[4],≤ 0
CC1=C(/C=C/C(C)=C/C=C/C(C)=C/C=C/C=C(C)/C=C/C=C(C)/C=C/C2=C(C)CCCC2(C)C)C(C)(C)CCC1 [Beta Carotene],scaled lipid accumulation score,[6],≤ 0
same,scaled lipid accumulation score,[4],≤ 0
CC(=O)N1CCCC1C(=O)O (stereo unspecified) [N-acetylproline],scaled lipid accumulation score,[4],≤ 0
C[C@]12C=CC(=O)C=C1CC[C@@H]1[C@@H]2[C@@H](O)C[C@@]2(C)[C@H]1CC[C@]2(O)C(=O)COC(=O)CCC(=O)O,scaled lipid accumulation score,[4],≤ 0
O=C(CCc1ccc(O)cc1)c1c(O)cc(O)cc1O[C@@H]1O[C@H](CO)[C@@H](O)[C@H](O)[C@H]1O [Phlorizin],scaled lipid accumulation score,[6],≤ 0
same,scaled lipid accumulation score,[4],≤ 0
CCCCC/C=C\C=C1\C(=O)CC[C@@H]1C/C=C\CCCC(=O)O,scaled lipid accumulation score,[5],≤ 0
CC[P](CC)(CC)=[Au][S][C@@H]1O[C@H](COC(C)=O)[C@@H](OC(C)=O)[C@H](OC(C)=O)[C@H]1OC(C)=O [Auranofin],scaled lipid accumulation score,library stock concentration: 2.9 mM,0.86 (active)
CC(=O)OC[C@H]1O[C@@H]([S-])[C@H](OC(C)=O)[C@@H](OC(C)=O)[C@@H]1OC(C)=O.CCP(CC)CC.[Au+] [Auranofin],scaled lipid accumulation score,[4],0.439
"CC[C@@H](CO)Nc1nc(NCc2ccc(-c3ccccn3)cc2)c2ncn(C(C)C)c2n1 [CR8, (S)-Isomer]",scaled lipid accumulation score,[6],≤ 0
CSc1nc(N)c2ncn([C@@H]3O[C@H](COP(=O)(O)OP(=O)(O)OP(=O)(O)O)[C@H](O)C3O)c2n1 (stereo partly specified) [2-Methylthioadenosine triphosphate tetrasodium],scaled lipid accumulation score,[4],≤ 0
CS(=O)(=O)c1ccc(-n2nc(C(F)(F)F)cc2-c2ccc(F)cc2)cc1,scaled lipid accumulation score,[4],≤ -0.055
CS(=O)(=O)CCNCc1nc(-c2ccc3ncnc(Nc4ccc(OCc5cccc(F)c5)c(Cl)c4)c3c2)cs1.Cl.Cl,scaled lipid accumulation score,[4],1.38 (active)
CC(C)(O)CC(=O)NCCn1ccc2ncnc(Nc3ccc(Oc4cccc(C(F)(F)F)c4)c(Cl)c3)c21,scaled lipid accumulation score,[6],≤ 0
same,scaled lipid accumulation score,[4],0.302
CS(=O)(=O)CCNCc1ccc(-c2ccc3ncnc(Nc4ccc(OCc5cccc(F)c5)c(Cl)c4)c3c2)o1 [listing 1 of 2 here],scaled lipid accumulation score,[1],≤ 0
same,scaled lipid accumulation score,[2],≤ 0 and 0.144
same,scaled lipid accumulation score,[3],0.42
same,scaled lipid accumulation score,[4],0.429
C=CC(=O)Nc1ccc2ncnc(Nc3ccc(OCc4cccc(F)c4)c(Cl)c3)c2c1,scaled lipid accumulation score,[1],≤ -0.016
same,scaled lipid accumulation score,[2],≤ -0.016
same,scaled lipid accumulation score,[3],≤ -0.016
same,scaled lipid accumulation score,[6],0.132
same,scaled lipid accumulation score,[4],0.378 and 0.75
Cc1cc(Nc2ncnc3ccc(-c4ccc(CNCCS(C)(=O)=O)o4)cc23)ccc1Oc1ccn2ncnc2c1 [HER2-Inhibitor-1] [listing 1 of 2 here],scaled lipid accumulation score,[6],0.203
CCC(=O)Nc1ccc2ncnc(Nc3cccc(Br)c3)c2c1,scaled lipid accumulation score,[6],≤ 0
Cc1ccc(CNc2ncnc3ccc(-c4ccc(CO)o4)cc23)o1,scaled lipid accumulation score,[6],≤ -0.009
same,scaled lipid accumulation score,[4],≤ 0
CS(=O)(=O)CCNCc1ccc(-c2ccc3ncnc(Nc4ccc(OCc5cccc(F)c5)c(Cl)c4)c3c2)o1 [listing 2 of 2 here],scaled lipid accumulation score,[3],1.7 (active)
C[C@@H]1COC(Nc2ccc3ncnc(Nc4ccc(OCc5nccs5)c(Cl)c4)c3c2)=N1 [Varlitinib],scaled lipid accumulation score,[6],0.382
same,scaled lipid accumulation score,[4],0.594
Cc1cc(Nc2ncnc3ccc(-c4ccc(CNCCS(C)(=O)=O)o4)cc23)ccc1Oc1ccn2ncnc2c1 [HER2-Inhibitor-1] [listing 2 of 2 here],scaled lipid accumulation score,[4],0.977 (active)
